# An excerpt weighted towards active compounds, which were near 2.2% of everything screened.
# LGR2 inh – Drosophila LGR2 receptor signaling inhibition; AID 720647; HEK293 LGR2, CRE-luciferase, bursicon-stimulated, 4 h; 380,000 tested, 0.35% active; inhibition, % at 9.99 µM;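 active = drop in luminescence signal, shown as inhibition above about 50% in the replicate tests, limit read from the data, passing the limit was not always enough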;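 also: agonist challenge used bursicon conditioned medium at about half maximal strength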
# EWS-Fli block – EWS/Fli transcriptional activity inhibition. inhibition, % at 12.6 µM. AID 651661. 350,000 tested, 0.67% active. A673 NR0B1-luciferase reporter, viability-normalised;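 active = mean inhibition of at least 50% after viability correction, with every replicate also passing that limit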;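 also: firefly luciferase signal divided by Alamar Blue viability fluorescence both relative to DMSO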
# TRPM1 prom inh – reduces MITF-dependent TRPM1 promoter luciferase signal; inhibition, % at 12.5 µM; SK-MEL-5 TRPM1 promoter luciferase, 24 h; 330,000 tested, 0.83% active;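 active = mean inhibition across replicates of 60% or more, whatever share of single replicates reaches that level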
# LMP1 NFkB inh – reduces LMP1-driven NF-kappaB luciferase signal | 350,000 tested, 0.69% active | AID 504558 | LMP1-induced NF-kappaB luciferase reporter cells, luminescence | inhibition, % at 12.5 µM; in the data active = inhibition above about 41%
# Shn3 3UTR inh – inhibitors of Schnurri-3 3'UTR reporter in osteoblasts; inhibition, % at 12.5 µM; 360,000 tested, 0.52% active; Clone20 osteoblast Shn3 3'UTR firefly luciferase, 24 h;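 active = mean inhibition of at least 75% with every replicate also reaching 75%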
# PAX8 reporter – inhibitors of PAX8 transcriptional activity in RMG-I cells; RMG-I TPO-luciferase reporter, SteadyGlo, 24 h; inhibition, % at 12.6 µM; 360,000 tested, 1.2% active; AID 652154;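 active = mean replicate inhibition at least 60% with every replicate also reaching 60%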;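 also: luciferase light reporting Pax8 driven TPO promoter activity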
# Numbers stand for hits; – = inactive; ? = inconclusive; · = no result given.
SMILES,LGR2 inh,EWS-Fli block,TRPM1 prom inh,LMP1 NFkB inh,Shn3 3UTR inh,PAX8 reporter
CCOc1cc(/C=N/Nc2cccc(C(=O)O)c2)ccc1OC(=O)c1ccccc1,64,–,91,59,–,67
c1ccc(-c2nnc(-c3ccccn3)c(-c3ccccn3)n2)nc1,–,–,·,·,–,–
CC(C)NC(=O)N1CC2(C1)[C@H](c1ccccc1)[C@@H](CO)N2CCC(F)(F)F,–,–,·,·,·,–
COCCNc1nc2c(c(=O)n(C)c(=O)n2C)n1Cc1cccc(C(F)(F)F)c1,·,·,–,–,90,·
O=C(COc1ccc2c(c1)CCC2)Nc1ccccn1,74,–,–,–,–,–
COc1ccc(NC(=O)N(C)C[C@@H]2Oc3c(NS(=O)(=O)c4ccc(F)cc4)cccc3C(=O)N([C@H](C)CO)C[C@H]2C)cc1,–,–,·,·,·,–
C=CCN(c1ccc(C(=O)Nc2ccc3c(c2)OCO3)cc1)S(C)(=O)=O,–,–,–,–,–,–
C/C(=N\NC(=O)C1COc2ccccc2O1)c1cc2ccccc2o1 (stereo unspecified),–,–,–,40,–,–
CCOCCc1nnc(NC(=O)CCS(=O)(=O)c2ccccc2)s1,–,–,–,–,–,65
Cc1[nH]n(-c2ccccc2)c(=O)c1/C=N/Nc1nncc(-c2ccccc2)n1,–,–,–,69,–,·
CCc1ccc(OCCNc2cc(N3CCNC(C)C3)ccc2[N+](=O)[O-])cc1 (stereo unspecified),–,–,79,–,89,–
Cc1ccccc1N=CC=C1OC(C)(C)C(C)(C)O1,–,–,–,–,–,79
C/C(=N\Nc1nc2ccccc2[nH]1)c1ccccn1,–,–,–,93,–,68
CO[C@H]1CN(C)C(=O)c2cc(NC(=O)C3CC3)ccc2OC[C@@H](C)N(C(=O)c2cccnc2)C[C@@H]1C,–,–,·,·,·,·
CC(=O)OC1CC2C(C)(C)C(=O)C=CC2(C)C2CCC3(C)C(c4ccoc4)OC(=O)C4OC43C12C (stereo unspecified),–,–,·,·,–,·
CCOC(=O)N1CCN(Cc2nc3cc(NC(=O)CC)ccc3n2C)CC1,–,–,–,–,–,–
CC[n+]1c(/C=C/Nc2ccccc2)sc2ccccc21,·,·,–,–,92,–
CCOC(=O)c1sc2nc(C)nc(NCc3ccccc3)c2c1C,–,–,–,51.6,–,–
CO[C@@H]1CN(C)C(=O)c2cc(NC(=O)c3nc4ccccc4s3)ccc2OC[C@@H](C)N(Cc2ccccc2)C[C@H]1C,–,–,·,·,·,–
COc1ccc(-c2nc(CC(=O)Nc3cccc(S(=O)(=O)NC4=NCCC4)c3)cs2)cc1,–,–,–,–,–,74
CCOC(=O)c1ccc(NC(=O)Cn2nc(C)c3ccccc3c2=O)cc1,–,–,–,–,–,–
COc1cc(CN2CCc3ccccc3C2)ccc1O,–,–,–,–,95,–
CC(Nc1ncnc2ccccc12)c1ccccc1 (stereo unspecified),–,–,–,–,88,–
Cc1cc2c(cc1C)C(=O)C(Br)=C(N)C2=O,–,–,62,–,–,–
CCN1CCCC1CNC(=O)c1ccc2c(c1)NC(=O)/C(=C\c1ccc(C)cc1)S2 (stereo unspecified),–,·,80.8,–,–,–
SMILES,LGR2 inh,EWS-Fli block,TRPM1 prom inh,LMP1 NFkB inh,Shn3 3UTR inh,PAX8 reporter
COc1ccc(Br)cc1C(C[N+](=O)[O-])c1c(N)n(C)c(=O)n(C)c1=O (stereo unspecified),·,–,80,–,–,–
CCCCOc1cccc(C(=O)Nc2ccc(NC(=O)c3cccs3)cc2)c1,–,53,–,–,–,–
COc1ccc(S(=O)(=O)Nc2ccc3c(c2)C(=O)N([C@H](C)CO)C[C@@H](C)[C@H](CN(C)Cc2ccc(C(F)(F)F)cc2)OCCCC[C@@H](C)O3)cc1,–,–,·,·,·,–
CC(=O)Nc1ccc(Cl)c(C(N)=O)c1,·,·,–,–,–,·
O=S(=O)(Cc1nnnn1-c1ccc(Br)cc1)c1ccccc1,–,–,·,–,–,–
C[C@@H]1CCCCO[C@H](CN(C)Cc2ccc(C(F)(F)F)cc2)[C@H](C)CN([C@@H](C)CO)C(=O)c2cc(NS(=O)(=O)c3ccc(Cl)cc3)ccc2O1,–,–,·,·,·,105
COCC(=O)N1CC2(CCN(Cc3cncnc3)CC2)c2c(n(C)c3cc(OC)ccc23)[C@H]1CO,–,–,·,·,·,·
O=C(O)CSc1ncnc2scc(-c3ccc(Br)cc3)c12,–,–,–,–,–,–
Cc1cc(Sc2nnc(N)s2)c2ccccc2n1,57.6,–,–,70.8,?,89.5
COc1ccc2c3c(n(C)c2c1)[C@@H](CO)N(C(=O)c1cccc(F)c1)CC31CCN(C(=O)c2cccc(F)c2)CC1,–,–,·,·,·,·
Cc1noc(C)c1S(=O)(=O)Nc1ccc2c(c1)C(=O)N([C@H](C)CO)C[C@H](C)[C@H](CN(C)Cc1ccc(C(=O)O)cc1)OCCCC[C@H](C)O2,–,–,·,·,·,–
COc1ccccc1-c1cc(C(F)(F)F)nc(S(=O)(=O)CCCC(=O)NCc2ccc(F)cc2)n1,–,–,90,–,88,–
C[C@@H]1CN([C@@H](C)CO)C(=O)c2cc(NC(=O)Nc3ccc(F)cc3)ccc2O[C@@H]1CN(C)CC1CCCCC1,–,–,·,·,·,–
COc1cccc(C(=O)Nc2ccc3c(c2)OC[C@H](C)NC[C@@H](C)[C@@H](OC)CN(C)C3=O)c1,–,–,·,·,·,·
Cc1noc(C)c1S(=O)(=O)Nc1ccc2c(c1)C(=O)N([C@@H](C)CO)C[C@H](C)[C@@H](CN(C)Cc1ccc(C(F)(F)F)cc1)OCCCC[C@@H](C)O2,–,·,·,·,·,72
O=C(Nc1ccc(Cl)cc1)N[C@H]1CC[C@H](CCn2cc(C3(O)CCCC3)nn2)O[C@@H]1CO,–,–,·,·,·,–
COCCN(C(=O)COC(=O)/C=C/c1ccccc1Cl)c1c(N)n(Cc2ccccc2)c(=O)[nH]c1=O,–,–,–,–,–,–

# High-throughput results from PubChem BioAssay.
